Experimental data taken from PubChem BioAssay (NCATS).
Several values for one entry are separate records, joined by “and”; a condition that tells them apart may be missing. Equal entries are not always repeated. Records with an inconclusive call do not appear. Activity calls are given as the source filed them. Unless noted, the call rests on the fitted dose curve; in most records, active means well fitted curve in the direction sought with a large enough effect; inconclusive means small, poorly fitted or top-dose-only effect, or another doubt; inactive means no such curve, though single readings can be large; an effect the other way counts as inactive or inconclusive.

Columns and labels:
[1] = Cell Viability - N2a (AID 540); conditions: N2a mouse neuroblastoma cell viability; activity change, negative = cytotoxicity: at 92.2 µM (top of the series);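 further: cells exposed to compound for 40 h at 37 °C; plate controls were DMSO alone for no effect and tamoxifen control for full effect; nearly all actives have a fitted effect of over 45% in size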
In short: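 Luminescent ATP signal (CellTiter-Glo, 20 min at room temperature) served as the viability read-out after N2a cells were treated with compounds for 40 hours at 37 °C. Concentration-response data were fitted to the Hill equation for AC50.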

[2] = Cell Viability - Renal Proximal Tubule (AID 545); conditions: renal proximal tubule cells viability, primary cells of rat origin; at 91.7 µM (top of the series); further: nearly all actives have a fitted effect of over 40% in size
In short: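 Rat kidney proximal tubule cells, freshly isolated; 1000 cells/well, 5 hr settle, compound 40 hr 37 °C. CellTiter-Glo 20 min RT, luminescence read. AC50 by standard Hill fit.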

[3] = Cellular Toxicity (caspase-3) Jurkat (AID 655); conditions: Jurkat caspase-3 activation, luminescence, DMSO = 0%, tamoxifen = 100%; at 92.2 µM (top of the series);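 further: cells exposed to compound for 16 h at 37 °C before reading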
In short: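 Luminescent caspase-3/7 readout (aminoluciferin substrate cleavage) in human T-cell leukemia Jurkat cells after 16 hr compound exposure. Concentration-response normalized to DMSO and 100 uM tamoxifen; AC50 by standard Hill equation.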

[4] = Cell Viability - LYMP1-003 - Assay at 24 hr (AID 963);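 further: plate controls were DMSO only for no effect and tetraoctylammonium bromide positive control for full effect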
In short: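 Cells seeded at 2500/well, 5 hr at 37 C; compounds added; 24 hr at 37 C; CellTiter-Glo added, 30 min room temperature; luminescence read. Decrease in ATP taken as cytotoxicity, AC50 from Hill modelling.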

[5] = Cell Viability - LYMP2-004 (AID 966);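 further: plate controls were DMSO only for no effect and tetraoctylammonium bromide control for full effect; nearly all actives have a fitted effect of over 65% in size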
In short: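 Cells seeded 2500/well, rested 5 hr at 37 C, dosed across a concentration series, incubated 24 hr at 37 C, then CellTiter-Glo added for 30 min at room temperature and luminescence read. Hill fitting gave AC50.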

[6] = Cell Viability - LYMP2-005 (AID 967);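 further: plate controls were DMSO only for no effect and 92 µM tetraoctylammonium bromide control for full effect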
In short: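 Steps: seed 2500 LYMP2-005 cells/well, incubate 5 h at 37 C, add compound, incubate 24 h at 37 C, add CellTiter-Glo, wait 30 min at RT, read luminescence. Concentration-response data fitted to Hill equation for AC50.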

[7] = Cell Viability - LYMP2-015 (AID 971);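 further: 0% = DMSO only and full effect = 92 µM tetraoctylammonium bromide; nearly all actives have a fitted effect of over 55% in size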
In short: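 Luminescent ATP read-out (CellTiter-Glo) served as the viability measure after lymphoblastoid cells were exposed to compounds for 24 hours at 37 C. Concentration-response data were fitted with the Hill equation to give AC50.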

[8] = Cell Viability - LYMP2-019 (AID 973);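 further: 0% = DMSO alone and full effect = 92 µM tetraoctylammonium bromide; nearly all actives have a fitted effect of over 55% in size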
In short: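 Luminescent ATP read-out (CellTiter-Glo, 30 min room temperature) served as the viability measure after 24 hr treatment of lymphoblastoid cells at 37 C. Concentration-response data were fitted to the Hill equation for AC50.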

[9] = Cell Viability - LYMP2-021 (AID 974);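 further: compound exposure lasts 24 hours at 37 °C; on the % scale 0 is the no-effect control and ±100 the full control effect; nearly all actives have a fitted effect of over 55% in size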
In short: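 Plate 2500 lymphoblastoid cells per well and incubate 5 hr at 37 C. Add compounds over a concentration range and incubate 24 hr at 37 C. Add CellTiter-Glo, wait 30 min at room temperature, read luminescence.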

[10] = Cell Viability - LYMP2-023 (AID 975);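 further: cellular ATP measured by luciferase luminescence as viability proxy; plate controls were DMSO only for no effect and 92 µM tetraoctylammonium bromide control for full effect; nearly all actives have a fitted effect of over 55% in size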
In short: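 2500 cells/well, 5 hr 37 C; cpd 24 hr 37 C; CellTiter-Glo, 30 min RT; luminescence. qHTS conc-response, Hill fit -> AC50. Pos ctrl tetraoctylammonium bromide.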

[11] = Cell Viability - LYMP2-025 (AID 976);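 further: plate controls were DMSO only for no effect and tetraoctylammonium bromide control for full effect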
In short: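 Seed 2500 LYMP2-025 cells/well; 5 hr at 37 C; add compound; 24 hr at 37 C; add CellTiter-Glo; 30 min RT; read luminescence. AC50 from Hill-modelled concentration-response.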

[12] = Cell Viability - LYMP2-002 (AID 977);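 further: compound exposure lasted 24 h at 37 °C; plate controls were DMSO only for no effect and 92 µM tetraoctylammonium bromide for full effect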
In short: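 Human lymphoblastoid LYMP2-002 cells, 2500 per well, exposed to compounds for 24 h at 37 C in complete medium; viability read as intracellular ATP by CellTiter-Glo luminescence, AC50 from Hill fits.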

[13] = Cell Viability - LYMP2-006 (AID 978); further: on the % scale 0 is the no-effect control and ±100 the full control effect; nearly all actives have a fitted effect of over 60% in size
In short: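 qHTS, 1536-well; 2500 cells/well, 5 hr 37 C; cpd 24 hr 37 C; CellTiter-Glo 30 min RT; luminescence. Tetraoctylammonium bromide pos. ctrl. AC50 via Hill eqn.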

[14] = Cell Viability - LYMP2-008 (AID 980); further: on the % scale 0 is the no-effect control and ±100 the full control effect; nearly all actives have a fitted effect of over 60% in size
In short: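 qHTS, human lymphoblastoid line, 2500 cells/well; 5 hr preincubation, 24 hr compound, 37 C. CellTiter-Glo ATP luminescence. AC50 via Hill equation. Tetraoctylammonium bromide positive control.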

[15] = Cell Viability - LYMP2-026 (AID 989); further: on the % scale 0 is the no-effect control and ±100 the full control effect; nearly all actives have a fitted effect of over 50% in size
In short: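 Luminescent ATP signal (CellTiter-Glo, 30 min room temperature) measures viable lymphoblastoid cells after 24 hr compound treatment at 37 C. Decreased ATP reflects acute toxicity; AC50 values come from Hill-equation modeling.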

[16] = Cell Viability - LYMP1-002 - Assay at 24 hr (AID 993); further: on the % scale 0 is the no-effect control and ±100 the full control effect
In short: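 Cells plated 2500/well, 5 hr 37 C; compounds added, 24 hr 37 C; CellTiter-Glo added, 30 min RT; luminescence read. Tetraoctylammonium bromide positive control. Hill-equation AC50.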

[17] = Cell Viability - LYMP1-002 - Assay at 40 hr (AID 994);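 further: 0% = DMSO only and full inhibition = 92 µM tetraoctylammonium bromide; nearly all actives have a fitted effect of over 60% in size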
In short: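 Luminescent ATP signal served as the viability readout, with decreases taken as toxicity. Cells were treated with compounds across a concentration range for 40 hours at 37 C, and AC50 values came from standard Hill modeling.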

[18] = biological target: Retinoic acid receptor RXR-alpha (Homo sapiens) (UniProt P19793); assay: qHTS assay for small molecule antagonists of retinoid X receptor alpha signaling (AID 588546; active means well fitted inhibition curve with a large enough effect in the signal ratio, with a control signal flat, not every such curve was filed as active; the % refers to the signal ratio;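 further: cells stimulated with 9-cis-retinoic acid as agonist; on the % scale 0 is the no-effect control and ±100 the full control effect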); conditions: HEK293T RXRa-UAS-bla, beta-lactamase ratio, antagonist mode
Retinoic acid receptor RXR-alpha (Homo sapiens), sequence (P19793 whole entry, looked up): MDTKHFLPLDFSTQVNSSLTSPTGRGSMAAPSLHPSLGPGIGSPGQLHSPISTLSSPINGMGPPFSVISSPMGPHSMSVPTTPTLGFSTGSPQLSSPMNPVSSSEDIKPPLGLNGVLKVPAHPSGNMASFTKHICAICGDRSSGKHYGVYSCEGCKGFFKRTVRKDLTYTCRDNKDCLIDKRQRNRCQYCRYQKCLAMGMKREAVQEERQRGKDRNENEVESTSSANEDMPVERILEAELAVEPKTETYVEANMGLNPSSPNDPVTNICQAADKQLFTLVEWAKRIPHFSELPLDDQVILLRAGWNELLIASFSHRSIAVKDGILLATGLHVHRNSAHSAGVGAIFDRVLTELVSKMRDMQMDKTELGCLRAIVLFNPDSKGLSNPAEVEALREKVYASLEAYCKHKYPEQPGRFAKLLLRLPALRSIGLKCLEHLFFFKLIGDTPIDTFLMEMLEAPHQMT
In short: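 Beta-lactamase reporter inhibition, read as CCF4 fluorescence ratio (ex 405, em 460/530 nm) after 2 h at RT. HEK293T UAS-bla cells, 2500/well, were stimulated with 9-cis-RA at 500 or 100 nM final alongside test compound for 18 h at 37 C.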

[19] = qHTS assay for small molecule agonists of the antioxidant response element (ARE) signaling pathway measured by Nrf2-dependant transcriptional activity - cell viability counter screen (AID 720653; active means well fitted curve in the direction sought with a large enough effect in the repeat runs; an effect the other way counts as inactive or inconclusive; further: on the % scale 0 is the no-effect control and ±100 the full control effect); conditions: ARE-bla HepG2 viability, CellTiter-Glo ATP luminescence, 16 h; max response: active compounds read low
In short: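 ARE-bla HepG2 cells treated with compounds for 16 h at 37C; this counter screen measures viability as intracellular ATP by CellTiter-Glo luminescence after 30 min at room temperature.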

[20] = qHTS assay for cell viability of the p53RE-bla HCT-116 cell line (AID 743292)
In short: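 Viability of compound-treated p53RE-bla HCT-116 cells is taken from ATP-dependent luciferase luminescence. Treatment lasts 16 h at 37 C after a 5 h settling period; detection follows 30 min at room temperature.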

CC1=CC(C)(C)Nc2ccccc21
inactive: activity change, negative = cytotoxicity [1] -24% and 1.94% | activity change, negative = cytotoxicity [2] -6.6% and -0.974% | caspase-3 activation [3] -0.184% and 0.591% | Potency [4] | Potency [5] | Potency [6] | Potency [7] | Potency [8] | Potency [9] | Potency [10] | Potency [11] | Potency [12] | Potency [13] | Potency [14] | Potency [15] | Potency [16] | Potency [17] | max response [18] 7.64% and -0.906% | max response [19] 0.655% and 4.88% | Potency [20]

CCCCCCCCO
inactive: activity change, negative = cytotoxicity [1] -10.6% | activity change, negative = cytotoxicity [2] -1.75% | caspase-3 activation [3] -0.397% | Potency [4] | Potency [5] | Potency [7] | Potency [8] | Potency [9] | Potency [10] | Potency [11] | Potency [12] | Potency [13] | Potency [14] | Potency [15] | Potency [16] | Potency [17] | max response [18] 1.87% and 1.57% and -7.12% | max response [19] -1.13% and 11.2% and -1.97% | Potency [20]

c1ccc2c(c1)[nH]c1ccccc12
inactive: activity change, negative = cytotoxicity [1] -16.4% | activity change, negative = cytotoxicity [2] -10.3% | caspase-3 activation [3] 0.344% | Potency [4] | Potency [5] | Potency [6] | Potency [7] | Potency [8] | Potency [9] | Potency [10] | Potency [11] | Potency [12] | Potency [13] | Potency [14] | Potency [15] | Potency [16] | Potency [17] | max response [18] 0.549% and -19.1% | max response [19] -11% and -21.8% | Potency [20]

Nc1ccc(S(=O)(=O)O)cc1
inactive: activity change, negative = cytotoxicity [1] -1.94% | activity change, negative = cytotoxicity [2] -9.81% | caspase-3 activation [3] 0.897% | Potency [4] | Potency [5] | Potency [6] | Potency [7] | Potency [8] | Potency [9] | Potency [10] | Potency [11] | Potency [12] | Potency [13] | Potency [14] | Potency [15] | Potency [16] | Potency [17] | max response [18] -17.1% | max response [19] 0.96% and 3.16% | Potency [20]

O=C(O)CC(C(=O)O)C(CC(=O)O)C(=O)O (centres undefined)
inactive: activity change, negative = cytotoxicity [1] -8.87% | activity change, negative = cytotoxicity [2] -9.72% | caspase-3 activation [3] -0.624% | Potency [4] | Potency [5] | Potency [6] | Potency [7] | Potency [8] | Potency [9] | Potency [10] | Potency [11] | Potency [12] | Potency [13] | Potency [14] | Potency [15] | Potency [16] | Potency [17] | max response [18] -2.56% and -11.2% | max response [19] -9.78% and -3.54% | Potency [20]
